The results in this text go back to PMC4336329 (PLoS ONE, 2015).

Among all 310,000 compounds or so, about 14,000 (4.5%) showed an effect of 50% or more. Effects have a minus sign here. The full list was thinned out, with strong results kept by preference.
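Also: peak tail current of the secondary pulse compared with the same well before compound.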

Sequence of human ether-à-go-go-related gene (hERG) potassium channel (Q12809 whole entry, looked up): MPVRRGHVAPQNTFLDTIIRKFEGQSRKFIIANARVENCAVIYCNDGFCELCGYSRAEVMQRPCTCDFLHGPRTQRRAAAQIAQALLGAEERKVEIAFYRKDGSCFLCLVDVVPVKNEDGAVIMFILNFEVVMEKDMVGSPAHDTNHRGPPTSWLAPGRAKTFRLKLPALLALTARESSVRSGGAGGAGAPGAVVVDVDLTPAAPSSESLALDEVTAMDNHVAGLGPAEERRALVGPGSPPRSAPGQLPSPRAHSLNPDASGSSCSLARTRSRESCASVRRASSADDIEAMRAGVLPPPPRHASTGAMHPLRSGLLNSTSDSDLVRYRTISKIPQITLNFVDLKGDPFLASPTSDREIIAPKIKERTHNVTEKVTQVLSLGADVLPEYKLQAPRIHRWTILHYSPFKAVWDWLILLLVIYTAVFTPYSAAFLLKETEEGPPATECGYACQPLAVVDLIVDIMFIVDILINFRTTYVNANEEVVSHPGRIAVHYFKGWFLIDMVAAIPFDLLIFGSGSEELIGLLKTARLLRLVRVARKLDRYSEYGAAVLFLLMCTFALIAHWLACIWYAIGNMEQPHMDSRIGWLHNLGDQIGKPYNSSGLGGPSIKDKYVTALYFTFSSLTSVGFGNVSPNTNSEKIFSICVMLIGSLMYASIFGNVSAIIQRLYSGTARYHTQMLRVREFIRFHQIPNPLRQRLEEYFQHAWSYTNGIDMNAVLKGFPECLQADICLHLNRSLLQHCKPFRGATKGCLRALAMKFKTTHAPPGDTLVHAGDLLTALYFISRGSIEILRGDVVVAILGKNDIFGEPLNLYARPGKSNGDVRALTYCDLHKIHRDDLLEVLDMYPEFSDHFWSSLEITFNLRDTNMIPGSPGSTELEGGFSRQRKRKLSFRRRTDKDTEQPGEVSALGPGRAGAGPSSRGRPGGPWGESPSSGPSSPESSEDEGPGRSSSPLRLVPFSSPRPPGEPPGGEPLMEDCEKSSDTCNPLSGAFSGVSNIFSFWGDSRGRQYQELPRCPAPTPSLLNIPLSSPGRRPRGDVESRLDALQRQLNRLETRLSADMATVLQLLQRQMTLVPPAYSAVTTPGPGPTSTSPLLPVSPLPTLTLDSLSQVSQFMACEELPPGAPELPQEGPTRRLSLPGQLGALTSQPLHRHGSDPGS

This test addresses human ether-à-go-go-related gene (hERG) potassium channel (human, UniProt Q12809). The test is described as follows: primary screen, population patch clamp on CHO cells stably expressing hERG; higher = less effect of the substance.
On to `Fc1ccccc1CNc1ccc(Cl)c(Cl)c1`, for which the “hERG current change (%, negative = inhibition) at 10uM” value worked out at 9.9%.

Consider `CCCCn1c(=O)c(CCC(=O)OCC(=O)NC(=O)NCCC(C)C)nc2ccccc21`, for which the “hERG current change (%, negative = inhibition) at 10uM” value is recorded as -9.31%.

As for `Cc1ccnc(NC(=O)C2CCN(S(=O)(=O)c3ccc(Cl)c(C(F)(F)F)c3)CC2)c1`, the “hERG current change (%, negative = inhibition) at 10uM” value came to -14.2%.

Take `CC(C)(C)NCC(O)(c1ccc(Cl)cc1)c1ccc(Cl)cc1`: the “hERG current change (%, negative = inhibition) at 10uM” value is -13.8%.

For `COc1ccc(SC[C@H](Cc2ccccc2)N2CC[C@@H](C)CCC2=O)cc1`, the “hERG current change (%, negative = inhibition) at 10uM” value is on record as -20.1%.

Turning to `Cc1nnsc1C(=O)Nc1ccccc1`, the “hERG current change (%, negative = inhibition) at 10uM” value amounted to 18.2%.

With `Cl.O=C(CN1CCC(n2nnc3cc(F)ccc32)CC1)NCc1ccco1`, the “hERG current change (%, negative = inhibition) at 10uM” value was -35.6%.

In the case of `O=C(NCc1ccc(F)cc1)C(c1ccc(F)cc1)N(C(=O)c1csnn1)C1CC1` (stereo not drawn), the “hERG current change (%, negative = inhibition) at 10uM” value was 9.3%.

Consider `N#Cc1ccc(C2=CC(=O)C[C@H](c3ccc4c(c3)OCO4)C2)cc1`, for which the “hERG current change (%, negative = inhibition) at 10uM” value is reported as -70%.

On to `Br.CCCN(CCC)[C@@H]1CCc2cccc(O)c2C1`, for which the “hERG current change (%, negative = inhibition) at 10uM” value is reported as -34.4%.

Take `CCCOC(=O)C(C)n1cnc2scc(-c3ccc(C)cc3)c2c1=O` (stereo not drawn): the “hERG current change (%, negative = inhibition) at 10uM” value was 6.79%.

As to `O=C1Nc2ccccc2/C1=N\N1CCOCC1`, the “hERG current change (%, negative = inhibition) at 10uM” value was 2.95%.

With `COc1ccc(-c2[nH]c3ccccc3c2SCCNC(=O)c2cc3ccccc3oc2=O)cc1`, the “hERG current change (%, negative = inhibition) at 10uM” value stood at -0.175%.

With `CCOc1cc2c(cc1OCC)-n1cccc1C(c1ccc(F)cc1)NC2.Cl` (stereo not drawn), the “hERG current change (%, negative = inhibition) at 10uM” value is on record as 0.0384%.

On to `CC(=O)Nc1cccc(NC(=O)CSc2nccn2Cc2ccc(F)cc2)c1`, for which the “hERG current change (%, negative = inhibition) at 10uM” value is 0.742%.

For the molecule `OC(COc1cc(Cl)c(Cl)cc1Cl)CN1CCN(c2ncccn2)CC1` (stereo not drawn), the “hERG current change (%, negative = inhibition) at 10uM” value is reported as -11.3%.

`COC(=O)c1sccc1NC(=O)CN1CCN(c2ccc(F)cc2)CC1`: the “hERG current change (%, negative = inhibition) at 10uM” value is 6.89%.

In the case of `O=C(NCC1CCN(C(=O)c2ccc([N+](=O)[O-])cc2)CC1)c1ccc([N+](=O)[O-])cc1`, the “hERG current change (%, negative = inhibition) at 10uM” value was -71.3%.

As to `COc1ccc(-c2nnc(SCC(=O)Nc3sc4c(c3C#N)CCCC4)n2-c2ccccc2)cc1`, the “hERG current change (%, negative = inhibition) at 10uM” value was 15.4%.

Regarding `CC1CCN(CCCCOc2ccccc2[N+](=O)[O-])CC1.O=C(O)C(=O)O`, the “hERG current change (%, negative = inhibition) at 10uM” value was -26.3%.

For the molecule `O=C(CN1CCSCC1)N/N=C/c1ccc(F)cc1F`, the “hERG current change (%, negative = inhibition) at 10uM” value is -6.43%.

Turning to `CCOc1ccc(OCC(=O)Nc2nccs2)cc1`, the “hERG current change (%, negative = inhibition) at 10uM” value is 19.8%.

Turning to `O=C(C1=C[C@H](c2csc3ccccc23)C[C@H](OCc2ccc(CO)cc2)O1)N1CCN(Cc2ccc3c(c2)OCO3)CC1`, the “hERG current change (%, negative = inhibition) at 10uM” value is reported as 12.4%.

Consider `COc1ccc([C@H]2CC(=O)C=C(c3ccc4ncccc4c3)C2)cc1`, for which the “hERG current change (%, negative = inhibition) at 10uM” value is -3.25%.

As to `Cc1c[nH]c2cccc(OCC(CNC(C)(C)C)OC(=O)c3ccccc3)c12.Cl` (stereo not drawn), the “hERG current change (%, negative = inhibition) at 10uM” value stood at 1.02%.

`Cc1ccccc1CN(c1ccc(C(=O)NCc2ccccn2)cc1)S(C)(=O)=O`: the “hERG current change (%, negative = inhibition) at 10uM” value is given as -35.4%.

In the case of `COc1ccc(S(=O)(=O)N2CCN(CC(=O)Nc3cc(C(F)(F)F)ccc3Cl)CC2)cc1`, the “hERG current change (%, negative = inhibition) at 10uM” value is listed as -4.6%.

Regarding `Cc1cccc(NS(=O)(=O)c2c(C(=O)N3CCCC3)c(C)n(C)c2C)c1`, the “hERG current change (%, negative = inhibition) at 10uM” value amounted to 18.1%.

With `CCc1nnc(NC(=O)c2ccc3c(c2)C(=O)N(C(C)(C)C)C3=O)s1`, the “hERG current change (%, negative = inhibition) at 10uM” value is given as 7.02%.

For the molecule `COc1ccc(OCC(=O)N2CCN(C/C=C/c3ccccc3)CC2)cc1`, the “hERG current change (%, negative = inhibition) at 10uM” value is reported as -58.8%.

With `COc1cc2[nH]c(=O)c(C(=O)NCCCN3CCOCC3)c(O)c2cc1OC.Cl`, the “hERG current change (%, negative = inhibition) at 10uM” value is given as 9.48%.

Regarding `O=C(Cc1ccccc1[N+](=O)[O-])OCC(=O)N1CCN(c2ccccc2)CC1`, the “hERG current change (%, negative = inhibition) at 10uM” value was found to be -6.16%.

As for `COc1cccc(C2CCCN2Cc2nc(-c3cnccn3)no2)c1` (stereo not drawn), the “hERG current change (%, negative = inhibition) at 10uM” value amounted to 7.84%.

Take `Cc1cc(NC(=O)CCC(=O)N(CC(=O)NCC2CCCO2)c2ccc(C)c(C)c2)no1` (stereo not drawn): the “hERG current change (%, negative = inhibition) at 10uM” value is on record as 8.68%.

Consider `CCOC(=O)C1(CC2CCCCO2)CCN(S(=O)(=O)c2ccccc2)CC1` (stereo not drawn), for which the “hERG current change (%, negative = inhibition) at 10uM” value came to 9.64%.

With `CCOC(=O)C(CCCCOc1ccc([N+](=O)[O-])cc1)C(=O)OCC`, the “hERG current change (%, negative = inhibition) at 10uM” value is -54.8%.

As to `CCN(CC)CCN(C(=O)c1ccc2c(c1)OCCO2)c1nc2ccc(C)cc2s1.Cl`, the “hERG current change (%, negative = inhibition) at 10uM” value is given as -71.2%.

Consider `COc1ccc(CCN(C)C/C=C/c2ccccc2)cc1OC`, for which the “hERG current change (%, negative = inhibition) at 10uM” value was -64.6%.

`O=C(COc1ccc([N+](=O)[O-])cc1)Nc1ccc(CN2CCOCC2)cc1`: the “hERG current change (%, negative = inhibition) at 10uM” value is -52.3%.

Regarding `O=[N+]([O-])c1cccc(CN2CCN(c3cccc4[nH]ccc34)CC2)c1`, the “hERG current change (%, negative = inhibition) at 10uM” value was -7.67%.

For the molecule `Cc1ccc2[nH]c(=O)c(-c3nc4ccccn4c3NCc3ccco3)cc2c1`, the “hERG current change (%, negative = inhibition) at 10uM” value was -12.3%.

`CN(C)C(=O)Cn1cnc2c(cnn2-c2ccc(F)cc2)c1=O`: the “hERG current change (%, negative = inhibition) at 10uM” value was -2.06%.

In the case of `COc1ccc(C)c2sc(N(CCCN(C)C)C(=O)CS(=O)(=O)c3ccc(F)cc3)nc12.Cl`, the “hERG current change (%, negative = inhibition) at 10uM” value is on record as -60.3%.

Take `Cl.c1ccc(CN2CCN(CCN3CCn4c3nc3ccccc34)CC2)cc1`: the “hERG current change (%, negative = inhibition) at 10uM” value is -75.8%.

`O=C(COC(=O)c1cccc([N+](=O)[O-])c1)NCC1CCCO1` (stereo not drawn): the “hERG current change (%, negative = inhibition) at 10uM” value is listed as 8.06%.
